# Bioassay records from PubChem.
# nsP2pro primary: CHIKV nsP2 protease inhibition, primary qHTS; Potency, µM (highest dose often 24.9 µM), inactives show at the top dose activity change, negative = inhibition, most hits filed as inhibitors; 31,000 tested, 1.1% active; Q8JUX6; AID 1964107; FRET peptide cleavage, nsP2pro, fluorescence 1 h; also: nearly all actives have a fitted effect of over 60% in size
#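 Recombinant nsP2pro (150 nM) was preincubated with compound 15 min at room temperature in 10 mM Tris-HCl pH 8.0, 0.01% Tween 20. Peptide 2 FRET substrate (2.5 uM) was then added and fluorescence read after 1 h. Seven-point series, up to 25 uM.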
# CHIKV nsP2 cell: inhibits CHIKV nsP2 protease in cells; shares compounds with nsP2pro primary; cell-based CHIKV nsP2 protease reporter assay; Potency, µM (titrated, usually from 51.1 µM), for the others: at the highest dose activity change, negative = inhibition, usual class: inhibitors; 450 tested, 10% active; AID 1964100; also: nearly all actives have a fitted effect of over 70% in size
# CHIKV NSP2 FL: selectivity test for CHIKV nsP2 protease inhibitors: full-length NSP2. shares compounds with nsP2pro primary. Full-length CHIKV NSP2 protease enzymatic counterscreen. Potency, µM (top dose mostly 50.7 µM), without a hit: at the top dose activity change, negative = inhibition, most hits filed as inhibitors. 410 tested, 39% active. AID 1964101; also: nearly all actives have a fitted effect of over 65% in size
# Furin counter: inhibits human furin in a CHIKV nsP2 protease selectivity counterscreen. 410 tested, 6% active. shares compounds with nsP2pro primary. Potency, µM (titrated, usually from 50.6 µM), for the others: at the highest dose activity change, negative = inhibition, hits mostly inhibitors. Recombinant human furin enzymatic counterscreen, fluorogenic substrate
# NS23 peptide cs: nsP2pro inhibition on native NS2/3 peptide substrate | AID 1964103 | Purified CHIKV nsP2 protease, endogenous NS2/3 peptide cleavage | Potency, µM (titrated, usually from 51 µM), inactives show top-dose activity change, negative = inhibition, actives largely listed as inhibitors | shares compounds with nsP2pro primary | 410 tested, 34% active; also: nearly all actives have a fitted effect of over 55% in size
# Papain counter: inhibits papain in a CHIKV nsP2 protease selectivity counterscreen. shares compounds with nsP2pro primary. Potency, µM (highest dose often 51 µM), for inactives: at the highest dose activity change, negative = inhibition, usual class: inhibitors. purified papain protease activity, enzymatic inhibition. 410 tested, 5% active
# nsP2pro conf qHTS: CHIKV nsP2 protease inhibition, confirmatory qHTS | 410 tested, 43% active | AID 1964105 | Potency, µM (highest dose often 25.5 µM), for inactives: at the highest dose activity change, negative = inhibition, hits mostly inhibitors | CHIKV nsP2 protease enzymatic activity, qHTS | shares compounds with nsP2pro primary; also: nearly all actives have a fitted effect of over 75% in size
# HCV NS3 counter: selectivity counter-screen for CHIKV nsP2 protease inhibitors: HCV NS3/4A; shares compounds with nsP2pro primary; 410 tested, 20% active; Potency, µM (top dose mostly 50.9 µM), hits mostly inhibitors; HCV NS3/4A protease biochemical counterscreen; also: nearly all actives have a fitted effect of over 55% in size
# * hit, by the source's call; i = inactive; u = inconclusive; ! = a repeat was not active; [ ] = remark or other dose. Shown is part of a subset that was picked to be rich in hits. Calls follow the shape of the full dose curve. % is scaled to controls: 0 for no effect and ±100 for the full control effect; potency is read from the fitted curve at half-maximal effect.
SMILES,nsP2pro primary,others
Cc1nc([C@](C)(O)CO)sc1-c1cnc(N)c(O[C@H](C)c2cc(F)ccc2-n2nccn2)c1,7.9µM*,CHIKV nsP2 cell=-21%;CHIKV NSP2 FL=-15%;Furin counter=3%;NS23 peptide cs=-23%;Papain counter=22%;nsP2pro conf qHTS=-12%;HCV NS3 counter=i
Cc1c(Cl)cc([S+](=O)([O-])O)cc1NC(=O)NC[C@H](N)C(=O)O,-5%,
COc1cc(N2CCOCC2)ccc1Nc1ncc(Cl)c(Nc2ccccc2NS(C)(=O)=O)n1,-3%,
CC1CCN(c2ccc(NC(=O)c3cccc(Cl)c3)cc2C(=O)O)CC1,4.5µM*,CHIKV nsP2 cell=u;CHIKV NSP2 FL=-1%;Furin counter=u;NS23 peptide cs=0.46µM*;Papain counter=5%;nsP2pro conf qHTS=7.1µM*;HCV NS3 counter=3.3µM*
O=C(Nc1ncc(-c2ccccc2)s1)c1ccc(-c2cccc([N+](=O)[O-])c2)o1,-8%,
CCc1ccc(NCc2cc3cc4c(cc3n(CC(=O)Nc3ccc(Cl)cc3)c2=O)OCO4)cc1,u,CHIKV nsP2 cell=-1%
O=C1c2c(O[C@@H]3O[C@H](CO)[C@@H](O)[C@H](O)[C@H]3O)cc(O)cc2OC1(O)Cc1ccc(O)cc1 (stereo partly specified),8%[10 µM],
Cc1c(C(=O)OCC2CCCCO2)[nH]c2c1C(=O)CC(c1ccco1)C2 (stereo unspecified),7.9µM*,CHIKV nsP2 cell=15µM*;CHIKV NSP2 FL=-19%;Furin counter=u;NS23 peptide cs=-31%;Papain counter=-10%;nsP2pro conf qHTS=-3%;HCV NS3 counter=i
Brc1ccc(CN2CCc3nc(N4CCN(c5ncccn5)CC4)ncc3C2)cc1,33%,
COc1ccccc1CC(=O)N1CCCc2ncc(C(=O)Nc3cccc(Cl)c3)cc21,i,
COc1ccc(NC(=O)C2=C(C)Nc3ncnn3C2c2ccc(C)o2)cc1 (stereo unspecified),-14%,
O=C(Nc1ccc2ccccc2c1)Nc1nnc(-c2ccncc2)s1,1%,
COc1ccc(-c2c(C)c(C(=O)NN3CCCCC3)nn2-c2ccc(Cl)cc2Cl)cc1,7%,
NC(=O)NCCCC(N)C(=O)O (stereo unspecified),-30%,
COc1ccc(F)cc1-c1cccc(C(=O)NCC(=O)NCc2cccs2)c1,-1%,
CC(=O)c1cccc(NC(=O)NC[C@H]2C[C@@H]3CCN2C[C@@H]3c2cc(-c3ccc(F)cc3)nc(C)n2)c1,i,
O=C(c1ccc2ccccc2n1)N1CCC(n2cc(-c3nc(-c4ccccc4)no3)nn2)C1 (stereo unspecified),i,
Nc1cc(NC(=O)Nc2nnc(-c3ccncc3)s2)ccc1Cl,i,
CCOc1ccc(CCNC(=O)c2ccccn2)cc1OCC,0%,
O=c1c(NS(=O)(=O)Cc2ccccc2)ccc2n1C[C@H]1C[C@@H]2CN(S(=O)(=O)c2ccccc2)C1,u,CHIKV nsP2 cell=6%;CHIKV NSP2 FL=u;Furin counter=-5%;NS23 peptide cs=u;Papain counter=-3%;nsP2pro conf qHTS=u;HCV NS3 counter=u
NCCc1c[nH]c2ccccc12,-22%,
CC(C)(C)OC(=O)N1CCN(c2ccc(NCc3occc3-c3ccc(C#N)cc3)cc2)CC1,i,
Nc1ncnc2c1ncn2[C@@H]1O[C@H](CSCC[C@H](N)C(=O)O)[C@@H](O)[C@H]1O,-18%,
CC(=O)O[C@@H]1CC2C(C)(C)C(=O)C=C[C@]2(C)C2CC[C@]3(C)C(=CC(=O)O[C@H]3c3ccoc3)[C@@]21C (stereo partly specified),2%,
CC1=C(C(=O)Nc2ccccc2)C(c2cc(C)ccc2C)N2C(CC(=O)NC(C)C)=CSC2=N1 (stereo unspecified),-17%,
SMILES,nsP2pro primary,others
O=S(=O)(Nc1cccc2ccccc12)c1ccc(NCc2cccc(Cl)c2O)cc1,-26%,
CC(C)CCN1CC2ON=C(C(=O)O)C2C1 (stereo unspecified),-3%[39.2 µM],
C(=Nc1cccnc1)c1cccs1,-11%,
N#Cc1cnc(NS(=O)(=O)c2ccc(NC(=O)Cc3ccc(Cl)c(Cl)c3)cc2)s1,i,
CCC1CCCCN1C(=O)c1nn(-c2ccc(OC)cc2)c(=O)c2c1c1ccccc1n2C (stereo unspecified),-15%,
C=CCc1ccc(O)c(OC)c1,-20%,
CCN(CC)C(=S)SSC(=S)N(CC)CC,2.5µM*!,CHIKV nsP2 cell=13µM*;CHIKV NSP2 FL=15µM*;Furin counter=-9%;NS23 peptide cs=9.2µM*;Papain counter=u;nsP2pro conf qHTS=1.8µM*;HCV NS3 counter=u
Oc1ccc(NCc2ccccc2OCc2ccccc2F)cc1,8.9µM*,CHIKV nsP2 cell=u;CHIKV NSP2 FL=23µM*;Furin counter=-3%;NS23 peptide cs=21µM*;Papain counter=-10%;nsP2pro conf qHTS=u;HCV NS3 counter=u
Cc1cc(C)c(CNC(=O)c2nc(-c3cccnc3)cc3[nH]ccc23)c(=O)[nH]1,i,
COc1ccc(-c2cc([C@H]3CN4CC[C@H]3C[C@@H]4COC(=O)Nc3ccccc3)n(C)n2)cc1,i,
COC(=O)c1ccc([C@H]2c3[nH]c4ccccc4c3C[C@@H](C(=O)OC)N2C(=O)CCl)cc1,-5%,
C=C1C[C@]23C[C@H]1[C@@H](O)C[C@H]2[C@@]12C=C[C@H](O)[C@@](C)(C(=O)O1)[C@H]2[C@@H]3C(=O)O,-21%,
O=C(c1cc2sccc2n1Cc1ccccc1)N(CCc1ccc(O)c(O)c1)Cc1ccccc1,i,
c1c(C2CC2)nnn1C1CNC1,8.9µM*,CHIKV nsP2 cell=15%;CHIKV NSP2 FL=-18%;Furin counter=-25%;NS23 peptide cs=u;Papain counter=-1%;nsP2pro conf qHTS=u;HCV NS3 counter=u
N[C@@H](CC(=O)N1CCc2c(nc(C(F)(F)F)nc2C(F)(F)F)C1)CN1CC(F)(F)CCC1=O,-12%,
CCN(CC)C(=O)[C@@H]1CCC[C@@H](NC(C)=O)CN(C)C(=O)C1,-7%[39.2 µM],
Cc1ccc(S(=O)(=O)Nc2ccccc2C(=O)Nc2nc(-c3ccccc3)c(Br)s2)cc1,1%,
COC(=O)c1c(NC(=O)C(C)N2C(=O)c3ccccc3C2=O)sc2c1C(C(=O)OC)CC2 (stereo unspecified),u,CHIKV nsP2 cell=u;CHIKV NSP2 FL=u;Furin counter=-9%;NS23 peptide cs=5.8µM*;Papain counter=-9%;nsP2pro conf qHTS=3.6µM*;HCV NS3 counter=i
Cc1cc(C)nc(NC(=S)N2CCN(c3cncc4ccccc34)CC2)c1,-4%,
CN(CC(=O)NCc1ccc(F)cc1)S(=O)(=O)c1ccc2[nH]c3c(c2c1)CCCC3,-29%,
CC1CCN(CC2CCCN(C(=O)NC3CCCCC3)CC2)CC1 (stereo unspecified),i,
CN1CCCCCC(O)c2cc(C(=O)N3CCN(c4ccc(F)cc4)CC3)ccc21 (stereo unspecified),-16%,
CC(=O)NCC(=O)O,1%[39.2 µM],
N[C@@H](CC(=O)O)C(=O)Nc1ccc(Cl)cc1C(=O)c1ccc[nH]1,-3%,
